Values joined by “and” are separate entries in the source; they are usually repeats but may differ in a detail not shown here. Equal values may be shown once. Hit rate of the full screen: of about 310,000 compounds, about 410 (0.13%) were called active. Another 2% or so got no clear call; they are omitted. How the calls were made is not given here. Only a sample is shown. Potency and affinity values are given separately.
Assay: inhibition of RSV-induced cytopathic effect – HEp-2 cells, primary 10 µM value included (AID 2391)
Details: at 10 µM, active compounds read high

CPE inhibition, inactive:
COc1ccccc1C(=O)N(Cc1nc(-c2ccc(Cl)cc2)no1)C(C)C 2.22%
COc1ccc(Cl)cc1C(=O)N(Cc1nc(-c2cccc(C)c2)no1)C(C)C 10.2%
CC(C)NS(=O)(=O)c1ccc(CCC(=O)N2CCCC2)cc1 1.63%
CCC1CCCCN1C(=O)c1ccc2nc(Cc3ccc(OC)cc3)oc2c1 (centres undefined) 20.7%
Cc1cccc(NC(=O)CNC(=O)CN2C(=O)NC3(CCCCC3C)C2=O)c1C (centres undefined) -0.96%
CC1CCCCC12NC(=O)N(CC(=O)Nc1ccccc1-c1ccccc1)C2=O (centres undefined) -0.96%
COc1ccc(C(=O)NCc2cc(C)nc3ccccc23)cc1OC 19%
CCOCCCNC(=O)C1CCN(Cc2cccc(OCc3ccccc3)c2)CC1 -0.9%
CCOC(=O)Cn1nnnc1C(CC)N(Cc1cc2ccc(C)cc2[nH]c1=O)C1CCCC1 (centres undefined) 0%
CCOC(=O)Cn1nnnc1C(C(C)C)N(Cc1cc2c(C)cc(C)cc2[nH]c1=O)C1CCCC1 (centres undefined) 9.34%
CN(Cc1ccccc1)C(=O)CN1C(=O)c2ccc([N+](=O)[O-])cc2C1=O 1.1%
CC(=O)Nc1ccc(NC(=O)COc2ccc(Cl)cc2Cl)cc1 5.13%
N#CCCN(CCC#N)C(=O)COc1ccc(Cl)cc1Cl 2.86%
COc1ccc(NC(=O)Nc2ccc3c(c2)CCC3)c(OC)c1 3.19%
CCOc1ccccc1NC(=O)Nc1ccc2c(c1)CCC2 7.85%
O=C(NC1CCCc2ccccc21)c1ccc(Br)cc1 (centres undefined) 6.09%
O=C(Cc1ccc(Br)cc1)NC1CCCc2ccccc21 (centres undefined) 2.96%
COc1cc(C(=O)NCCC(=O)NC2CCCc3ccccc32)cc(OC)c1OC (centres undefined) 0.19%
O=C(CCl)NC1CCCc2ccccc21 (centres undefined) -0.24%
O=c1c2ccccc2ncn1Cc1ccc(Cl)c(Cl)c1 3.3%
Cc1cc(C)[n+]2n1C(=O)C(c1ccccc1)=C2[O-] 3.89% and 3.76%
COc1cccc(SCC2CSc3nc4ccccc4c(=O)n32)c1 (centres undefined) 7.09%
O=c1c2ccccc2nc2n1C(CSc1ccc(F)cc1)CS2 (centres undefined) 2.75%
O=c1c2ccccc2nc2n1C(CSc1ccccc1)CS2 (centres undefined) 1.34%
Nc1ccccc1SCC1CSc2nc3ccccc3c(=O)n21 (centres undefined) 2.42%
O=C(Nc1ccccc1SCC1CSc2nc3ccccc3c(=O)n21)c1ccccc1 (centres undefined) 2.48%
O=c1c2ccccc2nc2n1C(CSCc1ccc(Cl)cc1Cl)CS2 (centres undefined) 5.16%
O=C(OC(C(=O)NC1CCCC1)c1ccccc1F)c1ccco1 (centres undefined) 0.45%
Nc1cc(=O)[nH]c(SCC(=O)N2N=C(c3ccc(Cl)cc3)CC2c2ccco2)n1 (centres undefined) 7.31%
CCn1c(=O)n(CC(=O)Nc2ccc(F)cc2)c(=O)c2ccccc21 2.36%
CC(=O)OC[C@H]1O[C@@H](Sc2cccc3cccnc23)[C@H](OC(C)=O)[C@@H](OC(C)=O)[C@@H]1OC(C)=O 1.39%
O=C(NC1CC2CCCC(C1)N2C(=O)Nc1ccccc1)C1CC1 (centres undefined) 1.59%
O=C(COC(=O)/C=C/c1ccc(C(F)(F)F)cc1)NCC1CCCO1 (centres undefined) -1.68%
CCOC(=O)c1sc2nc3c(SCC(=O)O)cc(C(=O)c4ccccc4O)cn3c(=O)c2c1C 11.9%
Cc1sc2nc3c(C(=O)N4CCCC4)cc(C(=O)c4ccccc4O)cn3c(=O)c2c1C 1.18%
O=C(Nc1ccncc1)c1c(Cl)cccc1Cl 0%
Cc1c(C)c2c(OCC(=O)N3CCC[C@H]3C(=O)O)cc3c(c2oc1=O)CCC(C)(C)O3 0.96%
O=C(Nc1ccc(Cl)c(C(F)(F)F)c1)[C@@H]1CC=C[C@@H]2CCN(Cc3ccc(Cl)c(Cl)c3)C(=O)[C@@H]21 7.28%
O=C(Nc1ccc(Cl)c(C(F)(F)F)c1)[C@@H]1CC=C[C@@H]2CCN(Cc3ccccc3)C(=O)[C@@H]21 2.53%
COc1ccc(OC)c(Nc2nc3nonc3nc2N2CCCCC2)c1 1.59%
O=C(Cc1cccc2ccccc12)Nc1ccc(O)cc1C(=O)O 2.4%
COc1cc(NC(=O)CCCOc2ccc(Cl)cc2Cl)c(C(=O)O)cc1OC 6.77%
O=C(COc1ccc2ccccc2c1)Nc1cccc(C(=O)Nc2ccccc2C(=O)O)c1 20.8%
COc1ccccc1NC(=O)COc1ccc2ccccc2c1 4.1%
O=C(Cc1ccccc1C(=O)O)Nc1cccc2ccccc12 1.4%
O=C(CCCOc1ccc(Cl)cc1Cl)Nc1ccc(O)cc1C(=O)O 0.3%
Cc1ccc(Cl)cc1N(C(=O)c1csnn1)C(C(=O)NC1CCCC1)c1ccco1 (centres undefined) 1.87%
O=C(CN1C(=O)NC2(CCCCCC2)C1=O)Nc1ccc2c(c1)CCC2 2.7%
O=C(NCC(c1ccco1)N1CCCCC1)c1ccc(NS(=O)(=O)c2ccc(F)cc2)cc1 (centres undefined) 3.02%
COc1ccc(-c2noc(CN3CCN(c4ccccc4)CC3)n2)cc1 -0.23%
Cc1cccc(NC(=O)c2ccc(S(=O)(=O)N3CCCC3)cc2)c1C 1.87%
CC(OC(=O)c1cccn1C)C(=O)Nc1ccc2c(c1)OCO2 (centres undefined) 2.62%
CCN(CC(=O)Nc1ccc(Br)cc1)C(=O)c1nc2nc(C)cc(C)n2n1 1.87%
COC(=O)c1cccc(NC(=O)c2ccc3c(c2)C(=O)N(C(C)(C)C)C3=O)c1 9.97%
CC(C)(C)N1C(=O)c2ccc(C(=O)Nc3cc(C(=O)O)cc(C(=O)O)c3)cc2C1=O 0.7%
CCCOC(=O)Cn1cnc2scc(-c3ccc(C)cc3)c2c1=O 0.39%
COc1ccc(N=C2C(=Nc3ccc(OC)cc3)N(c3ccc(OC)cc3)C(=S)N2c2ccccc2)cc1 0.02%
COc1ccc(N=C2C(=Nc3ccc(OC)cc3)N(c3ccc(OC)cc3)C(=S)N2C)cc1 0.37%
Cc1cc(O)c2c(C)c(CC(=O)N3CCN(C(=O)C4COc5ccccc5O4)CC3)c(=O)oc2c1 (centres undefined) 6.34%
Cc1cc(OC(C(=O)O)c2ccccc2)c2c(C)c(Cc3ccccc3)c(=O)oc2c1 (centres undefined) 11.6%
Cc1c(CC(=O)N2CCN(C(=O)C3COc4ccccc4O3)CC2)c(=O)oc2cc(O)ccc12 (centres undefined) 0.83%
Cc1coc2c1c(C)cc1oc(=O)c(Cc3ccccc3)c(C)c12 1.6%
COC(=O)Cc1c(C)c2c(O)cc(C)cc2oc1=O 6.65%
CCOC(=O)Cc1c(C)c2ccc(N(CC)CC)cc2oc1=O 57.9%
C=CCN(CC(=O)Nc1c(C)cccc1CC)C(=O)SCCC 0.77%
Cc1[nH]c(C)c(S(=O)(=O)Nc2ccc(OC(F)(F)F)cc2)c1C(=O)N1CCCCC1 1.31%
C#CCOc1nc2c(c(=O)n(C)c(=O)n2C)n1Cc1ccccc1 6.97%
CCc1ccc(-c2cc(C(=O)N3N=C(C(F)F)CC3(O)C(F)F)c3ccccc3n2)cc1 (centres undefined) -3.61%
CC1c2cc3c(cc2CCN1C(=O)c1cccc(F)c1)OCCCO3 (centres undefined) 2.63%
CCCCc1ncc(CN2CCC(n3nccc3NC(=O)c3ccccc3Cl)CC2)[nH]1 0.19%
Cc1ccc(N2NC(=O)/C(=C/c3ccc(-c4ccc(Cl)c(C(=O)O)c4)o3)C2=O)cc1 0.38%
O=C(O)c1cc(-c2ccc(/C=C3\NC(=O)N(c4ccccc4)C3=O)o2)ccc1Cl 4.99%
Cc1cccnc1NC(=O)c1ccc(OCc2c(C)noc2C)cc1 1.6%
CCOc1ncccc1C(=O)Nc1nc(C(C)(C)C)cs1 0.68%
CC(C)(C)c1csc(NC(=O)c2cccnc2Cl)n1 1.36%
COc1ccc(CC2(CO)CCN(Cc3ccc(OC(F)(F)F)cc3)CC2)cc1 13.9%
COc1ccccc1NC(=O)Nc1nc(CC(=O)Nc2ccc(OC)c(OC)c2)cs1 -1.37%
Cc1cc(OCc2cc(C(=O)N(C)CCOc3ccccc3)no2)cc(C)c1Cl 13.7%
O=C(NCc1ccc(Cl)cc1)C1CCN(S(=O)(=O)c2cccc3nonc23)CC1 5.35%
COc1ccc(CNC(=O)C2CCN(S(=O)(=O)c3cccc4nonc34)CC2)cc1 0.73%
COc1ccccc1CNC(=O)C1CCCN(S(=O)(=O)c2cccc3nonc23)C1 (centres undefined) 0.88%
O=C(NCc1ccccc1Cl)C1CCCN(S(=O)(=O)c2cccc3nonc23)C1 (centres undefined) 0.66%
O=C(NNC(=O)C12CC3CC(CC(C3)C1)C2)c1ccccn1 1.78%
C/C(CC(=O)Nc1cc(C)ccn1)=N\NC(=O)C(=O)NC(C)C -0.96%
CC12CCC(O)CC1=CCC1C2CCC2(C)C1CCC21CCC(=O)O1 (centres undefined) 7.71%
CC(=O)C1[C@H](N(C)C)CC2C3CC=C4CC(O)CC[C@]4(C)C3CC[C@@]21C (some centres undefined) 0.54%
CCN(CC)S(=O)(=O)c1ccc(N2C(=O)CC2(/C=C/c2ccccc2)C(=O)NC2CCCC2)cc1 (centres undefined) 4.54%
Cc1c(Cl)ccc2c(C(=O)NCCCn3nccc3C)cc(-c3ccccn3)nc12 13.8%
Cc1nnc(NC(=O)CSc2ccc(-c3cccnc3)nn2)s1 2.73%

Source: PubChem BioAssay AID2391 (Southern Research Specialized Biocontainment Screening …, 2010)
